Many of the other results were omitted from the sample, so hits are more common in it than they were.
GIRK2 act = GIRK2 channel activators by thallium flux | activation (% efficacy), % for hits at 37.5 µM | 34,000 tested, under 10 active | HEK293 GIRK2/NPY4 cells, thallium flux fluorescence | AID 1259324;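 active = primary screen hit, no activity in plain HEK293 cells, and in GIRK2-only cells above 5% efficacy rising with concentration; inactive = the rest, including fluorescent compounds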;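 also: efficacy is normalized control-subtracted fluorescence 15 s after thallium addition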
Target sequence (P48051 whole entry, looked up): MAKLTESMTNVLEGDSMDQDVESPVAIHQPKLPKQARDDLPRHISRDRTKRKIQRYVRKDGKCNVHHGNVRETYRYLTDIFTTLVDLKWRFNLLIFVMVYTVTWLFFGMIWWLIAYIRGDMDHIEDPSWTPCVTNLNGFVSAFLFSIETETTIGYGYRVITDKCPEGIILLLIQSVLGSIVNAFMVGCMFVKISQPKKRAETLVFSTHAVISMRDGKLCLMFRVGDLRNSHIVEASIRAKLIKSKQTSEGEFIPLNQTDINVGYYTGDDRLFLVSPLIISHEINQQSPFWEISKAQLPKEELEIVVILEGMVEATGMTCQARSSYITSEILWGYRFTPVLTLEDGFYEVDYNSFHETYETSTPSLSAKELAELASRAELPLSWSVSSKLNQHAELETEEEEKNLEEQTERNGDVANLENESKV
GluA2 TARP mod = modulators of AMPA receptor GluA2-stargazin complexes | O88602+P19491 | HEK293 GluA2+stargazin, membrane potential dye (FDSS), glutamate EC50; hits were called plate by plate, in both directions | calls only at 30 µM | actives 3.5% (n = 40,000);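 active = any of four per-well response measures lying three or more SD from its plate-wide compound average, in either direction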
Calls only; n = inactive; x = no result given; + = active, no number.

SMILES	GIRK2 act	GluA2 TARP mod
CCCNC(=O)Cn1cc(OC)c(=O)cc1CSc1nc(C)cc(C)n1	n	+
COc1ccc(CNC(=O)CSc2nc(-c3ccccc3)[nH]c2S(=O)(=O)c2ccccc2)cc1	n	n
COc1ccc(OC)c(S(=O)(=O)N2CCN(Cc3nnnn3-c3ccccc3)CC2)c1	n	n
COc1cccc(C(=O)Nc2ccc3nc(C)n(-c4ccc(C)cc4)c(=O)c3c2)c1	x	n
CCn1nnc2c(Nc3ccc(C)c(Cl)c3)ncnc21	n	n
COc1ccc(OC)c2sc(NC(=O)CCCS(=O)(=O)c3ccc(Cl)cc3)nc12	x	n
Cn1c(=O)c2c(nc(N3CCOCC3)n2CCSc2nnnn2-c2ccccc2)n(C)c1=O	x	n
CCCNC(=O)CCCCn1c(=O)c2ccccc2n(CC(=O)Nc2cccc(SC)c2)c1=O	n	n
CCCCN1CC(c2nc3ccccc3n2Cc2cccc(Cl)c2)CC1=O (stereo not drawn)	x	+
COc1ccc(C)c2sc(N(Cc3ccncc3)C(=O)/C=C/c3ccc([N+](=O)[O-])cc3)nc12	n	+
COc1ccc(-c2ccc(N3CCC(C(=O)NC4CC4)CC3)nn2)cc1	n	+
C=CCNC(=O)c1c(C(F)(F)F)nn(C2CCCN(C)C2)c1C (stereo not drawn)	n	n
O=S(=O)(NCC(O)c1ccc(C(F)(F)F)cc1)c1ccc2c(c1)OCCO2 (stereo not drawn)	n	n
CCc1cccc(OCC(O)Cn2c(NCC(=O)O)nc3c2c(=O)[nH]c(=O)n3C)c1 (stereo not drawn)	x	n
O=C1CCCCN1c1ccc(NS(=O)(=O)c2ccccc2Cl)cc1	n	n
COc1cc([N+](=O)[O-])ccc1NC(=O)c1ccc(=O)n(Cc2cccc([N+](=O)[O-])c2)c1	n	+
CC(=O)c1cccc(NC(=O)c2ccc(=O)n(Cc3cccc([N+](=O)[O-])c3)c2)c1	n	+
COC(=O)N1CCC(CNC(=O)C(=O)NCCc2ccccc2)CC1	n	n
COCCn1cnc2c(-c3ccccc3)cn(CC(=O)Nc3ccccc3Cl)c2c1=O	n	n
O=C(NCc1nc(-c2ccccc2)cs1)NC1(c2ccccc2)CC1	x	n
CSc1nc(S(=O)(=O)c2ccc(C)cc2)c(N2CCOCC2)s1	x	n
CN(C)C(CNC(=O)C1(c2ccc(Cl)cc2)CCCC1)c1ccsc1 (stereo not drawn)	n	+
O=C(NCc1cccc2ccccc12)N(Cc1ccccn1)Cc1ccco1	n	x
O=C(CCn1cnc2c(cnn2-c2ccccc2)c1=O)NCc1ccccn1	n	x
COc1ccc(NC(=O)Cn2cc(-c3ccccc3C)c(N3CCOCC3)n2)cc1OC	n	x
SMILES	GIRK2 act	GluA2 TARP mod
O=C(COc1ccc2ccccc2c1)NCC(O)c1ccc(C(F)(F)F)cc1 (stereo not drawn)	n	x
Cc1cc(Br)c2nc(-c3ccncc3)oc(=O)c2c1	n	+
COc1ccc(Cl)cc1NC(=O)Nc1ccc2c(c1)C(=O)N1CCCCC1CCO2 (stereo not drawn)	n	n
COc1cccc(N2CC(c3nc4ccccc4n3Cc3ccccc3)CC2=O)c1 (stereo not drawn)	x	n
CCOC(=O)c1[nH]c(C)cc1C	x	n
O=C(CCc1csc(NC(=O)c2ccc[nH]c2=O)n1)NCc1ccc(F)cc1	n	+
CC(C)(C)N1CC(c2nc3ccccc3n2Cc2c(F)cccc2Cl)CC1=O (stereo not drawn)	x	+
CC(C)(C)N1CC(c2nc3ccccc3n2Cc2ccc(Cl)cc2)CC1=O (stereo not drawn)	x	n
COc1ccc(NC(=O)C(C)Sc2nnnn2-c2ccccc2)cc1 (stereo not drawn)	x	n
O=S(=O)(c1cccc(Cl)c1)N1CCN(c2ccc3nnc(-c4ccco4)n3n2)CC1	n	n
COc1ccc(S(=O)(=O)Nc2ccc3c(c2)N(C(=O)C(C)(C)C)CC3)cc1	n	+
Cc1nc(Nc2ccc(NC(=O)c3ccccc3F)cc2)cc(-n2cccn2)n1	n	n
COc1cn(CC(=O)NCc2ccccc2)c(CSc2nc(C)cc(C)n2)cc1=O	n	n
COc1ccc(S(=O)(=O)NCC(O)(c2ccccc2)C(F)(F)F)cc1Cl (stereo not drawn)	n	+
COc1nn(C)cc1C(=O)NCC(O)(c1ccccc1)C1CC1 (stereo not drawn)	x	n
O=C(NCC1CCN(Cc2ccco2)CC1)C1CC1	n	x
O=C(Nc1ccccc1)c1ccc(C(=O)Nc2ccccc2)nc1	x	n
CCCCOC(=O)CCc1nc2ccccc2[nH]c1=O	x	n
O=C(c1cccs1)N(C(=O)N1CCCCC1)c1ccc(Cl)cc1	x	+
CCOC(=O)c1oc2ccccc2c1NC(=O)C1CCCC1	x	n
O=C(CC1CCCCN1S(=O)(=O)c1ccccc1)NCCC1=CCCCC1 (stereo not drawn)	n	+
O=C(NCCCN1CCOCC1)C(=O)Nc1ccc(F)c([N+](=O)[O-])c1	n	+
CC(C)N1CCC(CNS(=O)(=O)c2ccc(-c3ccccc3)cc2)CC1	x	n
COC(=O)Cc1ccc2c(=O)c(Oc3cnn(-c4ccccc4)c3)c(C(F)(F)F)oc2c1	x	n
CC(=O)Nc1ccc(NC(=O)CSc2nc(=O)n(CCCO)c3c2CCCC3)cc1	n	n
SMILES	GIRK2 act	GluA2 TARP mod
COc1c2c(cc3c1C(CC(=O)c1ccccc1)N(C)CC3)OCO2 (stereo not drawn)	x	+
COc1ccc(C)c2sc(N(CCN3CCOCC3)C(=O)C3CCCCC3)nc12	x	n
Cc1cnc2c(c1SCC(=O)N(C(C)C)C(C)C)c(=O)n(C)c(=O)n2C	n	n
Cc1nc(NC(=O)Cc2c(C)nn(C3CCS(=O)(=O)C3)c2C)sc1C(=O)N(C)C (stereo not drawn)	n	n
Cc1nc(N2CCN(CCO)CC2)nc(Nc2ccc(F)cc2)c1[N+](=O)[O-]	n	+
Cc1ccc(Oc2cccc(NC(=O)Nc3ccc4c(c3)OCCO4)c2)nn1	n	n
Cc1c(C)n2c3c(=O)n(Cc4cccc(Cl)c4)c(=O)n(C)c3nc2n1CCN(C)C	n	+
COc1ccc(CNC(=O)N2CCCC(c3nn(C)c(=O)n3-c3ccccc3)C2)cc1 (stereo not drawn)	n	n
CSc1nn(CC(=O)Nc2ccc(Cl)cc2)c(N)c1S(=O)(=O)c1ccccc1	x	+
COc1ccc(OCC(=O)NCCOc2cc(C)cc(C)c2)cc1	n	n
Cc1noc(C2CN(S(=O)(=O)c3cccc(Cl)c3C)C2)n1	n	+
O=C(CCCc1ccccc1)N1CCN(c2nccn2-c2cccc(Cl)c2)CC1	n	+
Cn1cc(C(=O)N2CCOCC2)cc(NC(=O)c2ccc(C(C)(C)C)cc2)c1=O	x	n
COc1cc(/C=C2\SC(=S)N(c3cccc(C)c3C)C2=O)cc(OC)c1OC	x	+
O=C(c1ccc(=O)n(Cc2ccccc2F)c1)N1CCc2ccccc21	n	n
CS(=O)(=O)c1ccc(CC(=O)N2CCN(c3nc4c(Cl)cccc4s3)CC2)cc1	x	n
O=C(N1CCCc2ccccc21)C1(c2ccc(F)cc2)CC1	n	x
Cc1nnsc1C(=O)N1CCC(CNC(=O)c2cccc(Cl)c2)CC1	n	n
COc1ccccc1Oc1ccc(S(=O)(=O)N2CCN(c3ccccc3F)CC2)cc1	x	n
Cc1ccc2nc(N(CCN3CCOCC3)C(=O)c3ccc([N+](=O)[O-])o3)sc2c1	x	+
COc1cc(S(=O)(=O)Nc2cccc3cn[nH]c23)c(OC)cc1Cl	x	n
